Laboratory results from PubChem BioAssay (Tox21).
Values joined by “and” are separate entries in the source; they are usually repeats but may differ in a detail not shown here. Equal entries are not always repeated. Records with an inconclusive call do not appear. Where a call stands in place of a potency, no number is given. Where a structure was tested more than once in an assay, its records may differ in their call. Active and inactive are the calls of the source. Unless noted, the call rests on the fitted dose curve; in most records, active means well fitted curve in the direction sought with a large enough effect in the repeat runs; inconclusive means weak or mixed curves; inactive means no such curve, though single readings can be large; an effect the other way counts as inactive or inconclusive.

Assays:
[1] = molecular target: Estrogen receptor beta (Homo sapiens) (UniProt Q92731); test: qHTS assay to identify small molecule agonists of the estrogen receptor beta (ER-beta) signaling pathway (AID 1259377; active means well fitted activation curve with a large enough effect in the signal ratio in the repeat runs, not every such curve was filed as active; the % refers to the signal ratio)
In short: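 A UAS-controlled beta-lactamase reporter in ER-beta-UAS-bla HEK293T cells reports receptor activation. Compounds act for 16 hr at 37C in 2% charcoal-stripped serum, and a FRET substrate is read by fluorescence after 2 hours.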

[2] = molecular target: Estrogen receptor beta (Homo sapiens) (UniProt Q92731); test: qHTS assay to identify small molecule antagonists of the estrogen receptor beta (ER-beta) signaling pathway (AID 1259378; active means well fitted inhibition curve with a large enough effect in the signal ratio in the repeat runs, not every such curve was filed as active; the % refers to the signal ratio; further: potency means the concentration at half of the fitted maximal effect)
In short: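 Antagonist mode: compounds added to beta-lactamase reporter HEK293T ER-beta-UAS cells stimulated with E2 (1nM final), 16 hr at 37C. LiveBLAzer B/G FRET substrate, 2 hours room temperature, fluorescence read-out.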

[3] = qHTS assay to identify small molecule agonists of the androgen receptor (AR) signaling pathway in the presence of an antagonist - cell viability counter screen (AID 1259379); further: nearly all actives have a fitted effect of over 25% in size; further: potency means the concentration at half of the fitted maximal effect
In short: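 Viability counter screen: CellTiter-Fluor fluorescence, measured in the same wells as the luciferase read-out. MDA-kb2 cells, 3,000/well, with nilutamide at 3.0uM final and compounds at 15 concentrations, 16 hr at 37C, 0% CO2.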

[4] = qHTS assay to identify small molecule agonists of the estrogen receptor beta (ER-beta) signaling pathway - cell viability counter screen (AID 1259380); further: nearly all actives have a fitted effect of over 30% in size; further: potency means the concentration at half of the fitted maximal effect
In short: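 Luminescence read-out (CellTiter-Glo, 30 min, room temp) taken in the same wells as the beta-lactamase reporter assay; ER-beta-UAS-bla HEK293T cells exposed to DMSO-dissolved compounds for 16 hr at 37C in 2% charcoal-stripped FBS medium.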

[5] = qHTS assay to identify small molecule antagonists of the estrogen receptor beta (ER-beta) signaling pathway - cell viability counter screen (AID 1259382); further: nearly all actives have a fitted effect of over 55% in size; further: potency means the concentration at half of the fitted maximal effect
In short: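 Luminescent ATP read-out (CellTiter-Glo, 30 min, RT) taken in the same wells as the bla reporter assay. HEK293T ER-beta-UAS-bla cells in 2% charcoal-stripped FBS were exposed to compounds with 1nM E2 for 16 hr at 37C.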

[6] = molecular target: Estrogen receptor (Homo sapiens) (UniProt P03372); test: qHTS assay to identify small molecule agonists of the estrogen receptor alpha (ER-alpha) signaling pathway in the presence of an antagonist (AID 1259383; calls by dose curve; further: top concentration of the series differs between compounds; nearly all actives have a fitted effect of over 15% in size)
In short: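 Luciferase luminescence (ONE-Glo, 30min at room temperature) measured in VM7Luc4E2 cells after 22hr compound exposure at 15 concentrations, with 10.0nM ICI-182,780 final present; cells express endogenous ER-alpha and carry four EREs upstream of luciferase.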

[7] = qHTS assay to identify small molecule agonists or antagonists of the thyroid stimulating hormone receptor (TSHR) signaling pathway - wild type cell line counter screen (AID 1259384; calls by dose curve)
In short: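 Counter screen in untransfected Hek293: compounds (15-point titration, triplicate) plus phosphodiesterase inhibitor Ro20-1724 added after 18 h plating; 30 min RT. Intracellular cAMP via competitive d2/cryptate immunoassay, 1 h incubation.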

[8] = molecular target: Thyrotropin receptor (Homo sapiens) (UniProt P16473); test: qHTS assay to identify small molecule antagonists of the thyroid stimulating hormone receptor (TSHR) signaling pathway (AID 1259385; calls by dose curve; further: nearly all actives have a fitted effect of over 20% in size)
In short: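 Antagonist mode: compound-treated TSHR-expressing HEK293 cells were stimulated with 1.5 ng/mL TSH (final) in presence of Ro20-1724 for 30 min at RT. HTRF cAMP detection after 1 h; each compound tested at 15 concentrations, triplicate.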

[9] = qHTS assay to identify small molecule agonists of the estrogen receptor alpha (ER-alpha) signaling pathway in the presence of an antagonist - cell viability counter screen (AID 1259386);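 further: cells exposed to compounds for 22 h at 37 °C before the viability read; nearly all actives have a fitted effect of over 30% in size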; further: potency means the concentration at half of the fitted maximal effect
In short: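 Read-out: CellTiter-Fluor fluorescence after 1hr reagent incubation, measured in the same wells as the luciferase readout. VM7Luc4E2 cells were exposed to 15 compound concentrations with 10.0nM ICI-182,780 for 22hr at 37C.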

[10] = molecular target: Progesterone receptor (Homo sapiens) (UniProt P06401); test: qHTS assay to identify small molecule agonists of the progesterone receptor (PR) signaling pathway (AID 1346784; calls by dose curve; further: nearly all actives have a fitted effect of over 30% in size)
In short: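 Agonist mode, quantitative HTS format in a HEK 293T line expressing a UAS-controlled beta-lactamase reporter; 16 hr compound exposure at 37C in 2% charcoal-stripped FBS, then LiveBLAzer B/G FRET fluorescence.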

[11] = molecular target: Progesterone receptor (Homo sapiens) (UniProt P06401); test: qHTS assay to identify small molecule antagonists of the progesterone receptor (PR) signaling pathway (AID 1346795; active means well fitted inhibition curve with a large enough effect in the signal ratio in the repeat runs, not every such curve was filed as active; the % refers to the signal ratio; further: potency means the concentration at half of the fitted maximal effect)
In short: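 HEK293T PR-UAS-bla reporter cells in charcoal-stripped serum (2%) received compound after a 6 hr settling period, followed by R5020 agonist at 1 nM final; 16 hr incubation preceded the FRET substrate step and fluorescence measurement.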

[12] = qHTS assay to identify small molecule agonists of the progesterone receptor (PR) signaling pathway - cell viability counter screen (AID 1346799; calls by dose curve; further: nearly all actives have a fitted effect of over 45% in size)
In short: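 Counter screen for cytotoxicity: compound-treated PR-UAS-bla HEK293T cells (16 hr, 37C, 5% CO2) were assayed with CellTiter-Glo, luminescence measured after 30 min at room temperature.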

[13] = qHTS assay to identify small molecule antagonists of the TGF-beta/Smad signaling pathway - cell viability counter screen (AID 1346824); further: nearly all actives have a fitted effect of over 50% in size
In short: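 Cytotoxicity counter-screen run in the same wells as the beta-lactamase Smad reporter read: CellTiter-Glo luminescence after 30 min at room temperature. HEK 293T SBE-bla cells had 5 hr compound exposure at 37 C with TGF-beta1 (0.25 ng/mL stock).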

[14] = qHTS assay to identify small molecule agonists of the TGF-beta/Smad signaling pathway - cell viability counter screen (AID 1346829); further: top concentration of the series differs between compounds; nearly all actives have a fitted effect of over 45% in size
In short: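 Tox21 qHTS format: SBE-bla HEK 293T cells treated with DMSO-dissolved compounds for 5 hr; CellTiter-Glo luminescence after 30 min at room temperature.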

[15] = qHTS assay to identify small molecule agonists of the TGF-beta/Smad signaling pathway (AID 1346859; active means well fitted activation curve with a large enough effect in the signal ratio in the repeat runs, not every such curve was filed as active; the % refers to the signal ratio; further: series mostly up to about 77 µM)
In short: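 Smad-responsive beta-lactamase reporter cells (HEK 293T) received compounds from DMSO stocks after overnight attachment, were incubated 5 hr, then treated 2 hr with FRET substrate before dual-emission fluorescence measurement (405 nm excitation).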

[16] = molecular target: Thyrotropin-releasing hormone receptor (Homo sapiens) (UniProt P34981); test: qHTS assay to identify small molecule antagonists of the thyrotropin-releasing hormone receptor (TRHR) signaling pathway (AID 1346877; active means well fitted inhibition curve with a large enough effect in the repeat runs, not every such curve was filed as active; further: series mostly up to about 51 µM)
In short: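 HEK293/TRHR cells, 18 h, 37 °C; Ca2+ dye 2 h; cpd 5 min RT; TRH 1 nM final; fluorescence read 3 min, 1 s intervals; 15 concs, triplicate.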

[17] = molecular target: Thyrotropin-releasing hormone receptor (Homo sapiens) (UniProt P34981); test: qHTS assay to identify small molecule agonists of the thyrotropin-releasing hormone receptor (TRHR) signaling pathway (AID 1346891; calls by dose curve;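 further: HEK293 cells expressing TRHR with calcium dye readout; series mostly up to about 58 µM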)
In short: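 Agonist-mode calcium mobilisation screen: TRHR-transfected HEK293 cells cultured overnight (18 h), dye-loaded for 2 h at 37 °C, exposed to compounds, and monitored by fluorescence for 3 min.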

[18] = Human pregnane X receptor (PXR) small molecule agonists, qHTS cell viability counter screen (AID 1346977); further: nearly all actives have a fitted effect of over 50% in size; further: potency means the concentration at half of the fitted maximal effect
In short: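 Measures live-cell protease fluorescence (CellTiter-Fluor) in PXR-Luc HepG2 cells treated 24hr with compounds at 37C. Cells had 5hr to attach before pin transfer of DMSO solutions.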

[19] = qHTS assay to identify small molecule antagonists of the progesterone receptor (PR) signaling pathway - cell viability counter screen (AID 1346798); further: series mostly up to about 92 µM; nearly all actives have a fitted effect of over 50% in size
In short: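 Same-well multiplex: after 16 hr at 37C with compound and R5020 stimulation, HEK293T cells carrying a UAS-bla reporter received LiveBLAzer substrate (2 hr RT), then CellTiter-Glo (30 min RT) for luminescent viability.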

[20] = molecular target: Androgen receptor (Homo sapiens) (UniProt P10275); test: qHTS assay to identify small molecule agonists of the androgen receptor (AR) signaling pathway in the presence of an antagonist (AID 1259381; calls by dose curve; further: nearly all actives have a fitted effect of over 15% in size)
In short: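 Luciferase read-out (ONE-Glo, 30min room temperature) in MDA-kb2 MMTV-reporter cells; agonist mode run in presence of AR antagonist nilutamide, 3.0uM final. Compounds tested as 15-point series, 16hr exposure at 37C, 0% CO2.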

Sequence of Thyrotropin-releasing hormone receptor (Homo sapiens) (P34981 whole entry, looked up): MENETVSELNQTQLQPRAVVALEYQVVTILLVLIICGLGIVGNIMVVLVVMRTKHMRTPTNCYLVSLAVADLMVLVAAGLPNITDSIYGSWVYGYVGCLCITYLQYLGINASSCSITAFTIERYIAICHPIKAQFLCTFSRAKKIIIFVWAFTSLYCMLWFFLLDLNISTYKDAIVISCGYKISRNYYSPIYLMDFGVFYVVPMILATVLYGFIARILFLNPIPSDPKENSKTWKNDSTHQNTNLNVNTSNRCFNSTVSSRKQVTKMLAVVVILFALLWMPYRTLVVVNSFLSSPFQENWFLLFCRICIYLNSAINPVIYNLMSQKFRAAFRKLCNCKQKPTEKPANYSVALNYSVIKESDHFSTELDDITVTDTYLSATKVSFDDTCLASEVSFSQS
Sequence of Estrogen receptor (Homo sapiens) (P03372 whole entry, looked up): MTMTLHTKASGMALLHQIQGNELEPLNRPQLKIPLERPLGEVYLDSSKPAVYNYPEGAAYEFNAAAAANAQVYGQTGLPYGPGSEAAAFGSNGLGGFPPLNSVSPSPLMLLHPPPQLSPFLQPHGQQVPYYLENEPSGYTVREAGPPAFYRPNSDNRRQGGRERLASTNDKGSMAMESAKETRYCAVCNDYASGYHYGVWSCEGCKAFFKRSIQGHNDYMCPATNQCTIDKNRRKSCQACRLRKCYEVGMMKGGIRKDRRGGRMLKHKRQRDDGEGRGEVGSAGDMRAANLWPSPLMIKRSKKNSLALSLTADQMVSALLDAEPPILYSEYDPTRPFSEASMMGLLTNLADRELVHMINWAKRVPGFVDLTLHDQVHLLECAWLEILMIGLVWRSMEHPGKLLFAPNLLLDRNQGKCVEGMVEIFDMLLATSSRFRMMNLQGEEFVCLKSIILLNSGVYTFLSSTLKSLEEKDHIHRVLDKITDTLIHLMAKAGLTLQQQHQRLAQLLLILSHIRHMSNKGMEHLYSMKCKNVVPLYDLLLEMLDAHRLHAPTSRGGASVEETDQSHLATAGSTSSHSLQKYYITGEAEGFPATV
Sequence of Progesterone receptor (Homo sapiens) (P06401 whole entry, looked up): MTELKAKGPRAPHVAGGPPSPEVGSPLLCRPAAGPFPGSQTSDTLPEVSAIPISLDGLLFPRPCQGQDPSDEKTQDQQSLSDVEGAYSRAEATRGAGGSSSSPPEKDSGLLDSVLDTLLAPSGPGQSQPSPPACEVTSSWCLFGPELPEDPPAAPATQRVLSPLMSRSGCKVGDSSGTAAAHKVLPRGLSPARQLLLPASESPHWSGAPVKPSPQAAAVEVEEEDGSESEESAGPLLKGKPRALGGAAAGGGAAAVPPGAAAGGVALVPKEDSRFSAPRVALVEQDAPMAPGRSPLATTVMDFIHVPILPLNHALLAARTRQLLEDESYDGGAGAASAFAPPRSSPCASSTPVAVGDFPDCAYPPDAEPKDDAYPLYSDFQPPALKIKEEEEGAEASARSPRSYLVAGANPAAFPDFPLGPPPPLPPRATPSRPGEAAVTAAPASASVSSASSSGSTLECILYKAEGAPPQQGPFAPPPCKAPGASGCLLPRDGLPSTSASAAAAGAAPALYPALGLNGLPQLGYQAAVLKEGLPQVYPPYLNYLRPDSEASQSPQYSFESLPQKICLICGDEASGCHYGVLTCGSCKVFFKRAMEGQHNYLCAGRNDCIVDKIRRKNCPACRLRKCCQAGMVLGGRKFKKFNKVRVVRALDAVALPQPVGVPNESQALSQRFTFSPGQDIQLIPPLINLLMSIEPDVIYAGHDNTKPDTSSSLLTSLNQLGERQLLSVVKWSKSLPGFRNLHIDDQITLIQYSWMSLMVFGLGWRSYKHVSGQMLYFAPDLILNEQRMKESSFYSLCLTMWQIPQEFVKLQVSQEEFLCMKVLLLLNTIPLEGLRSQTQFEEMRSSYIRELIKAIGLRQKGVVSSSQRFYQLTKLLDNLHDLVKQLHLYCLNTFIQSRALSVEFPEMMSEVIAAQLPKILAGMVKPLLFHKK
Sequence of Androgen receptor (Homo sapiens) (P10275 whole entry, looked up): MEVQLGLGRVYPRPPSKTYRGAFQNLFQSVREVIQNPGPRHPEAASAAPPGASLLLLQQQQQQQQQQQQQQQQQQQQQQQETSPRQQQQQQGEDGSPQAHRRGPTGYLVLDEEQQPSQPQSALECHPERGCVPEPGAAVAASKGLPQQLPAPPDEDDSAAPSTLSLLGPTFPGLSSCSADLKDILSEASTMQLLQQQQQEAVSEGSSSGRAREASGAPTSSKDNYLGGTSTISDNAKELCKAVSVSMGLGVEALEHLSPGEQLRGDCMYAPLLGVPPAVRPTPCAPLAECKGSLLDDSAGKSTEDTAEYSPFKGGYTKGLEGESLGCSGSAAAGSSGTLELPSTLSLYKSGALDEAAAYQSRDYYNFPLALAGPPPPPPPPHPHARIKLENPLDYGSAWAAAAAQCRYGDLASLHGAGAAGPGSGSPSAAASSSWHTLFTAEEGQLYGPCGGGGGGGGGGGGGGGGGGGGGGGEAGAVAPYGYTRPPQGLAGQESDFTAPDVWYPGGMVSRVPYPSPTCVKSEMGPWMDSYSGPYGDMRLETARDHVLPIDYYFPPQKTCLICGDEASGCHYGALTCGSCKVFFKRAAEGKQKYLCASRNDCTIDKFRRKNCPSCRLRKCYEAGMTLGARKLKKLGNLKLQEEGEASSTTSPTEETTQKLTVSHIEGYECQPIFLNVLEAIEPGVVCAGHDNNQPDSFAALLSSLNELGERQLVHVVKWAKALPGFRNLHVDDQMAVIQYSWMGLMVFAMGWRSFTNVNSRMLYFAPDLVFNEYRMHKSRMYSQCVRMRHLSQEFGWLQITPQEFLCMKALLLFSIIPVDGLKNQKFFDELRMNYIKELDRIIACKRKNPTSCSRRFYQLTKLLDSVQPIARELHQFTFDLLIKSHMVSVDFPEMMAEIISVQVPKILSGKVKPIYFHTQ
Sequence of Thyrotropin receptor (Homo sapiens) (P16473 whole entry, looked up): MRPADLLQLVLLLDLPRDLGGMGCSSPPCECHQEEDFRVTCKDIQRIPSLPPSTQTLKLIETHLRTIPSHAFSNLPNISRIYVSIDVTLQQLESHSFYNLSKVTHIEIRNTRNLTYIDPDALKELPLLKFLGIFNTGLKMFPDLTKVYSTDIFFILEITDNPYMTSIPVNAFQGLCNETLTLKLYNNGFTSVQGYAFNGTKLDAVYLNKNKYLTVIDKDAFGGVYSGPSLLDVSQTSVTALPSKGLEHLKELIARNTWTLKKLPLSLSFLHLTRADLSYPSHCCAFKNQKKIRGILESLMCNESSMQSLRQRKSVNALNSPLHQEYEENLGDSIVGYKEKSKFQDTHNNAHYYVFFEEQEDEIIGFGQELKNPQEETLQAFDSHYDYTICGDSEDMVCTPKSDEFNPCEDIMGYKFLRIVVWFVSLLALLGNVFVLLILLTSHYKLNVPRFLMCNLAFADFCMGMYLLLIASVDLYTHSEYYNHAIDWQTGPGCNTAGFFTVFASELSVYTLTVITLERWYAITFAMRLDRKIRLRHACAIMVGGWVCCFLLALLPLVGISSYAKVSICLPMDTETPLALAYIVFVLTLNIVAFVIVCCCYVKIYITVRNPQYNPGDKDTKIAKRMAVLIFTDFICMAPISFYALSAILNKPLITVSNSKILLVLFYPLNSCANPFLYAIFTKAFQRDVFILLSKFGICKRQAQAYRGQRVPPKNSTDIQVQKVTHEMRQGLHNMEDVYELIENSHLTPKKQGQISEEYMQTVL
Sequence of Estrogen receptor beta (Homo sapiens) (Q92731 whole entry, looked up): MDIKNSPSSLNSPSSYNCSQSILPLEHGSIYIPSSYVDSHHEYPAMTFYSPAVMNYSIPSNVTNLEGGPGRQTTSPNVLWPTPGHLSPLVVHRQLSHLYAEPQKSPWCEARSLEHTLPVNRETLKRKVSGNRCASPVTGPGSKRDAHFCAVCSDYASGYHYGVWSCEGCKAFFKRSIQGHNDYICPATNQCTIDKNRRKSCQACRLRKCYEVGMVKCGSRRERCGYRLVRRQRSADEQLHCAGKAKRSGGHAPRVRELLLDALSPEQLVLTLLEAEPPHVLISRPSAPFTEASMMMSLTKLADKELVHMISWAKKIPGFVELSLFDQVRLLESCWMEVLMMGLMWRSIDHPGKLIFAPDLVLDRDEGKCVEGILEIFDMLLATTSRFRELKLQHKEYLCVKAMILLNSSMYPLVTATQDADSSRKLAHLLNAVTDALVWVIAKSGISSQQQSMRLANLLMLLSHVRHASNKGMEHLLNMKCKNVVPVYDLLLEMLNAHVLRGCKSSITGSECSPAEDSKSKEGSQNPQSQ

Compound | Potency [1] | Potency [2] | Potency [3] | Potency [4] | Potency [5] | Potency [6] | Potency [7] | Potency [8] | Potency [9] | Potency [10] | Potency [11] | Potency [12] | Potency [13] | Potency [14] | Potency [15] | Potency [16] | outcome [17] | Potency [18] | Potency [19] | outcome [20]
CC1(C)Cc2cccc(O)c2O1 | inactive | inactive | inactive | inactive | inactive | inactive | inactive | inactive | inactive | inactive | inactive | inactive | inactive | inactive | inactive | inactive | inactive | inactive |  | 
OCCOCCO | inactive | inactive | inactive | inactive | inactive | inactive |  |  | inactive |  | inactive | inactive | inactive | inactive | inactive |  |  | inactive | inactive | 
COc1ccc(CO)cc1 | inactive | inactive | inactive | inactive | inactive |  | inactive | inactive | inactive | inactive | inactive | inactive | inactive | inactive | inactive | inactive | inactive | inactive | inactive | 
OC(c1ccc(Cl)cc1)(c1cncnc1)c1ccccc1Cl (stereo not given) | inactive | 24.3 µM (active) | 24.8 µM (active) and inactive | 49.4 µM (active) | 62.2 µM (active) and inactive | inactive |  |  | inactive | inactive | 13.7 µM (active) |  | inactive | inactive | inactive | inactive | inactive | inactive | inactive | 
COP(=S)(OC)Oc1ccc(Sc2ccc(OP(=S)(OC)OC)cc2)cc1 | inactive | inactive | inactive | inactive | inactive | inactive | inactive | inactive | inactive | inactive | 54.5 µM (active) and inactive | inactive | inactive | inactive | inactive | inactive | inactive | inactive | inactive | inactive
N#Cc1nn(-c2c(Cl)cc(C(F)(F)F)cc2Cl)c(N)c1S(=O)C(F)(F)F (stereo not given) | inactive | 23.7 µM (active) | 61.5 µM (active) and inactive | inactive |  | inactive | inactive | inactive | 21.8 µM (active) and 29.8 µM (active) | inactive |  | inactive | inactive | inactive | inactive | inactive | inactive | 19.4 µM (active) and 29.8 µM (active) |  | inactive
CN(C)c1nc(=O)n(C2CCCCC2)c(=O)n1C | inactive | inactive | inactive | inactive | inactive | inactive | inactive | inactive | inactive |  | inactive | inactive | inactive | inactive | inactive | inactive | inactive | inactive |  | 
